# Bioassay records: PubChem BioAssay, National Center for Advancing Translational Sciences (NCATS)
# KDM5B inh: Primary screen for KDM5B Histone Demethylases FDH-coupled qHTS; KDM5B demethylase, FDH-coupled NADH fluorescence (FDH is formaldehyde dehydrogenase); Potency, µM (top dose mostly 57.7 µM), usual class: inhibitors; hit rate 2.6% among 220,000; AID 1347165, 2019; active = well fitted inhibition curve with a large enough effect; note: 0% is about no effect; nearly all actives have a fitted effect of over 70% in size
# Target sequence (Q9UGL1 whole entry, looked up): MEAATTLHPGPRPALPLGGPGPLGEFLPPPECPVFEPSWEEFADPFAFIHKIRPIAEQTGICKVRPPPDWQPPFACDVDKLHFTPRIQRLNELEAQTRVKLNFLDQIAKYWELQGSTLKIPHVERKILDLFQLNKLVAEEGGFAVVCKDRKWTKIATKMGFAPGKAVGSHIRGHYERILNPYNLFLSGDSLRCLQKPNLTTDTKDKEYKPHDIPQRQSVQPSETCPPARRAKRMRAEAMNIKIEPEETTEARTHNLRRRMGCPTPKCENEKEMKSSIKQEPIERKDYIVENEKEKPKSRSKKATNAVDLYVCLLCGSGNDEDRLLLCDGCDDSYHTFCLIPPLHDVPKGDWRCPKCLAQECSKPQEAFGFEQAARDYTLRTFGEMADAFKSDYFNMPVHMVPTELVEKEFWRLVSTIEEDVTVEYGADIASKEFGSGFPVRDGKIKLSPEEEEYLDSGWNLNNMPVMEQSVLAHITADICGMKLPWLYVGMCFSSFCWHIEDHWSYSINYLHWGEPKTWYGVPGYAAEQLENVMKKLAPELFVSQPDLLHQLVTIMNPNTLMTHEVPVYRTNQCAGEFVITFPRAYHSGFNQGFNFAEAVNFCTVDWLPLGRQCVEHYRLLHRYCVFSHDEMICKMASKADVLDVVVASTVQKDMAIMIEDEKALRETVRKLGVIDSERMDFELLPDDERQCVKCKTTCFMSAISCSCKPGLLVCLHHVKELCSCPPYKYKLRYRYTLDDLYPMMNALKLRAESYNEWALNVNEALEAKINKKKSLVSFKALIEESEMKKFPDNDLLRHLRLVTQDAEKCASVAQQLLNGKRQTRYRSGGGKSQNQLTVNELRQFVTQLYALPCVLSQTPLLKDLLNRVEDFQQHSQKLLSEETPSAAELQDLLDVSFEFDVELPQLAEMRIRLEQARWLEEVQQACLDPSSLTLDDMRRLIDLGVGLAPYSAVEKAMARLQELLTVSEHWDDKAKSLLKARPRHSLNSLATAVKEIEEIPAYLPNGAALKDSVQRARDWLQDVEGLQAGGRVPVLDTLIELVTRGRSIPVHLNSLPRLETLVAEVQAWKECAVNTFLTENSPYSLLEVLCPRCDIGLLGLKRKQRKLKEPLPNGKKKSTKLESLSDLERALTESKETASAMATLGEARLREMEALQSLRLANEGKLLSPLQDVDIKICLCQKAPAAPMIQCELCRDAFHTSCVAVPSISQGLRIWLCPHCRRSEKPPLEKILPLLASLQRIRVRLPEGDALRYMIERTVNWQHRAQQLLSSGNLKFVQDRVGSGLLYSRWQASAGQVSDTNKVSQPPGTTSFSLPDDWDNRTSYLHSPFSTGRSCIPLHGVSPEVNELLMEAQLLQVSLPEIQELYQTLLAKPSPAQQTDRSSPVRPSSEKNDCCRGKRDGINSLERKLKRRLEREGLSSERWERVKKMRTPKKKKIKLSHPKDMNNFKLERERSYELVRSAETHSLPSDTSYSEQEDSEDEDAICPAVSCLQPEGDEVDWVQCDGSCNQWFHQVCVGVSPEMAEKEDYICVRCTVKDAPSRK
#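 Here, H3K4me3 peptide (12.5 µM in substrate mix) is demethylated by KDM5BΔAP, 200 nM final, after 10 min compound exposure. Formaldehyde product is coupled through FDH (0.25 U/mL in mix) to NADH fluorescence; 30-min ΔRFU feeds dose-response curves.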
# * hit, by the source's call; i = inactive. The sample as a whole holds a higher share of hits than the screen did. Potency is the fitted concentration of half-maximal effect.
SMILES,KDM5B inh
C/C(=N\NC(=S)NCc1ccccc1)C(C)C,i
COc1ccc(S(=O)(=O)c2cc3c(cc2NC(=O)c2ccccc2Cl)n(C)c(=O)n3C)cc1,i
NC(=O)c1cccc(O)c1,i
COc1ccc(-c2ccnc(N[C@H]3CO[C@H]4[C@@H]3OC[C@@H]4NS(=O)(=O)c3cccs3)n2)cc1,14.1µM*
Cc1nc(NCc2ccccc2)sc1C(=O)NCCC(C)C,i
Cc1cc2nc3n(c(=O)c2n1CC(=O)Nc1ccc(C(C)C)cc1)CCCCC3,i
Cc1cccc(N(C)C(=O)Cn2nc(-c3ccc(F)cc3)ccc2=O)c1,i
CN1CCc2[nH]cnc2C12CCN(C(=O)CC1NC(=O)c3ccccc31)CC2 (configuration not stated),i
C=C(C)CN(CC)C(=O)/C=C/c1csc(C)n1,i
CN(C)c1ccc(C(=O)NC2CCN(c3cc(-c4cccs4)[nH]n3)CC2)cc1,i
O=C(/C=C/c1ccc[nH]1)c1ccc(I)cc1,i
CC(C)N1CCN(C(=O)c2cc3c(=O)[nH]c(-c4ccccc4)cn3n2)CC1,25.1µM*
CC(C)CCNC(=O)C1N(C(C)C)C(=O)C12CCCCC2 (configuration not stated),i
Cc1cccc(Oc2nc3c(c(=O)n(C)c(=O)n3C)n2Cc2ccccc2F)c1,i
CSc1ccc(CNC(=O)c2cc3c(N(C)Cc4ccccc4)nc(C)cn3n2)cc1,25.1µM*
C=CCNc1nc(-c2c(C(=O)OC)c(C)n(C(C)C)c2C)cs1,i
CC1(C(=O)NCc2ccncc2)CCCc2cnc(Nc3ccccc3)nc21 (configuration not stated),i
COc1ccccc1-c1[nH]nc2ncc(C(=O)Nc3cc(C)nn3C)nc12,i
Cc1ccc(C(=O)NCc2nnc3ccc(-c4ccccc4)nn23)c(C)c1,28.2µM*
COc1ccc2c(CN3CCN(C(=O)C4COc5ccccc5O4)CC3)cc(=O)oc2c1 (configuration not stated),i
O=C1CC(c2ccccc2F)c2c(n3c(nc4ccccc43)[nH]c2=O)N1 (configuration not stated),i
CN1CCOc2c(C(=O)NCC[S+](C)(=O)[O-])cc(-c3ccccc3F)cc21,35.5µM*
CC1CCC(NC(=O)c2nnn3c2COC(c2ccc(F)cc2)C3)CC1 (configuration not stated),i
Cc1cccc(NC(=O)COc2ncnc3ccc(Br)cc23)c1C,i
Cc1ncccc1C(=O)N1CC[C@@H]2CN(S(C)(=O)=O)[C@@H]2C1,i
SMILES,KDM5B inh
CN1CC(=O)N(c2ccccc2)Cc2c1ncnc2N1CCOCC1,i
COCCOc1ccnc(-c2noc([C@@H]3CCCN3C3CCC3)n2)c1,i
CC(C)c1noc([C@@H]2C[C@@H](O)CN2Cc2ccc(N(C)C)cc2)n1,i
Cn1c(=O)c2c(ncn2CC(=O)Nc2ccc(N3CCCCC3)cc2)n(C)c1=O,i
Fc1ccc(/C=N/N=C/c2ccc(F)cc2)cc1,i
CN(C)c1cccc(C(=O)N/N=C/c2ccc(Cl)s2)c1,i
O=C(Nc1cccc(F)c1)c1cc2n(n1)CC(c1ccc(Br)cc1)OC2 (configuration not stated),25.1µM*
Oc1ccccc1-c1cnc2n[nH]c(-c3ccc4c(c3)OCO4)c2n1,i
Cn1c(=O)[nH]c(=O)c2c1nc(N1CCN(C/C=C/c3ccccc3)CC1)n2Cc1ccc(Cl)cc1,i
COc1cccc(Cl)c1NC(=O)N1CCc2c([nH]c3ccccc23)C1C(F)(F)F (configuration not stated),i
CC(C)C[C@@H]1N[C@H](C(=O)NC2CCC2)Cc2cn(Cc3nccn3C)c3cccc1c23,i
C=CCNC(=O)C(NC(=O)c1cccc(OC)c1)C1CCN(C(=O)c2cccc(C)c2)CC1 (configuration not stated),i
O=C(c1ccc(Cl)cc1)N1CCn2c(nn(-c3ccc(C(F)(F)F)cc3)c2=O)C1,i
O=C(CCCCN1CCC(c2ccccc2)C1)c1ccccc1 (configuration not stated),i
O=c1c(-c2ccc(Br)cc2)c(C(F)(F)F)oc2cc(O)ccc12,i
COCC1CN(Cc2ccc(Br)s2)CC12CCNCC2 (configuration not stated),10µM*
FC(F)(F)c1ccnc(N2CCC(OCc3cccnc3)CC2)n1,i
COC(=O)[C@@H]1Cc2ncn(Cc3ccc(Cl)cc3)c2CN1CCCc1ccccc1,35.5µM*
Cc1ccc(-c2cnc(CCC(=O)Nc3ccc(C)c(F)c3)o2)cc1C,i
N#Cc1ccc(Oc2ccc(-c3ccc(Oc4ccc(C#N)cc4)cc3)cc2)cc1,i
O=C(NCc1noc(-c2ccccc2)n1)c1cc2ccccc2o1,i
O=C1OC[C@@H]2CCN(Cc3cccnc3)Cc3ccc(F)cc3N12,i
Nc1nccnc1C(=O)Nc1ccncc1,i
Cc1noc(-c2ccc(OC3CN(S(=O)(=O)c4cn(C)cn4)C3)cc2)n1,i
COc1ccc(C2(C(=O)N3CCCC(CN4CCOCC4)CC3)CC2)cc1 (configuration not stated),i
SMILES,KDM5B inh
CC(=O)Oc1cccc2cc(-c3nc(-c4ccc(F)cc4)no3)c(=O)oc12,i
Cc1ccc(NC(=O)C2CCCCC2)c(C)c1,i
CCC(=O)N1CCN(c2nc3c(s2)CC(C(=O)Nc2cccc(C)c2C)CC3)CC1 (configuration not stated),i
COc1ccc(CC(=O)N2CCc3nc(-c4ccc(Cl)cc4)nc(-c4ccccc4)c3C2)cc1,i
Fc1ccc(-c2noc(-c3ccc[nH]3)n2)cc1,i
COc1cccc(C(=O)c2sc(Nc3ccc(F)c(Cl)c3)nc2N)c1,i
Cc1ccc(C(=O)/C=C/c2c(C)n[nH]c2C)cc1C,i
Cn1c(SCc2ccc(F)cc2)nc2ccc(C(=O)NCc3ccc(F)cc3)cc21,i
COc1cc(-c2onc(C)c2C(=O)NCC2CCCO2)cc(OC)c1OC (configuration not stated),28.2µM*
CCNC(=O)c1cc(-c2ccccc2)nc2ccccc12,i
O=C(Nc1ccc(Cc2ccncc2)cc1)c1ccc(Br)cc1,i
O=C(NCCc1c[nH]c2ccccc12)c1cc(F)ccc1F,i
COc1ccc(-c2nc(C(=O)N3CCN(c4ncccn4)CC3)n3ccccc23)cc1,31.6µM*
FC(F)(F)c1ccc(N2C3CCC2CN(CC2CCCC2)C3)cc1,i
CN1CCC(O)(Cc2nc3c([nH]2)CC(C)(C)CNC3=O)CC1,i
O=C(N[C@H]1C[C@H]2C(=O)NC[C@@H](CCC(=O)N3CCN(c4ccccn4)CC3)N2C1)C1CC1,31.6µM*
Cc1noc(C)c1-c1cc2c(cc(C)n2CCN(C)C)c(Nc2ccn(C)n2)n1,i
Cc1ccccc1-c1[nH]nc2ncc(-c3ccccc3F)nc12,35.5µM*
Cc1nc(C2CC(NC(=O)Cn3cc(Cl)c(C)n3)C2)cc(=O)[nH]1 (configuration not stated),i
CC1=C(C(=O)Nc2ccccc2)C(c2ccc(Br)cc2)N2C(=O)CSC2=N1 (configuration not stated),i
O=C(NC1CCSc2c(F)cccc21)c1cc2c(s1)CCCC2 (configuration not stated),i
O=C(NCc1nnc2cc(-c3nc(C4CC4)no3)ccn12)c1ccoc1,31.6µM*
NC(=O)CN1C(=O)CO[C@H]2CN(Cc3ccccc3F)C[C@H]21,i
CC1CCN(C(=O)c2ccc(CN(c3ccccc3)S(C)(=O)=O)cc2)CC1,i
O=C(N[C@H]1CCN2C(=O)c3cc(-c4ccc5c(c4)OCO5)ccc3NC(=O)[C@H]12)c1cccc(F)c1,i
Cc1ccc(CNC(=O)COc2ccc3c(C)cc(=O)oc3c2)cc1,i
CCc1nc2c(c(-c3ccc(OC)cc3)n1)CCN(Cc1ccc(OC)cc1)CC2,i
